D2 ag-1: agonists of human D2 dopamine receptor (beta-arrestin); 360,000 compounds, 0.084% hits; P14416; DiscoveRx PathHunter D2 beta-arrestin, luminescence, 90 min; 100% = 57 uM dopamine signal; activation, % (no concentration beside the values); in the data active = activation above about 40%; inconclusive = between about 15% and that limit
Target sequence (P14416 whole entry, looked up): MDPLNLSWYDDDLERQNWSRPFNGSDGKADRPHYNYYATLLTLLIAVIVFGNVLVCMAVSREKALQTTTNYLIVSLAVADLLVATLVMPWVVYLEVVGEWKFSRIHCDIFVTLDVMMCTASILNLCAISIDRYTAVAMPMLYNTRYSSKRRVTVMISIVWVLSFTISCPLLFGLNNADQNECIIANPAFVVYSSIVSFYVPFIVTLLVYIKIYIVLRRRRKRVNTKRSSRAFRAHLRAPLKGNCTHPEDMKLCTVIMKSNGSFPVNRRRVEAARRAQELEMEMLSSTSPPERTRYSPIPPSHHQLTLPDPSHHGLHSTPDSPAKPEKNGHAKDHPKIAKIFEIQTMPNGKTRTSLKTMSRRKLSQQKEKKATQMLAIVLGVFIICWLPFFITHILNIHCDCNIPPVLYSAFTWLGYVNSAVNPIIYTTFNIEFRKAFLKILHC
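DiscoveRx PathHunter D2 beta-arrestin cells (2,100/well) attached overnight, then compound-stimulated 90 min at 37 C in HBSS/10 mM HEPES/0.1% Tween-20 buffer; beta-galactosidase complementation read by luminescence after 1 h at ambient temperature. Dopamine 57 uM final (EC100) as control.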
D2 ag-2: activates the human D2 dopamine receptor. P14416. HEK293 T-REx D2 cells, calcium flux agonist mode. activation, % at 2 µM. 340,000 compounds, 0.53% hits;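 active = activation over 3 SD above normal in the single-dose calcium agonist read, cut at about 30% in these data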; also: 0% is about no effect
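Calcium-flux readout, 1 cycle/sec over 180 s following compound pin transfer, in inducible HEK293 Trex D2 cells (force-coupled); dopamine controls included. Positive calcium responses during this window marked compounds as potential agonists.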
D2 PAM-1: human D2 receptor positive allosteric modulation; P14416; DiscoveRx D2 beta-arrestin cells, luminescence, 90 min; 100% = 57 uM dopamine signal; potentiation, % (test concentration not listed); 360,000 compounds, 0.23% hits; in the data active = potentiation above about 50%; inconclusive = mostly about 30% to 49%
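PathHunter beta-arrestin assay in DiscoveRx D2 cells. Compounds were added with an EC20 of dopamine (50 nM final) for 90 min at 37 deg C. Luminescence was read 1 h after detection reagent, with 57 uM dopamine as the EC100 control.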
D2 PAM-2: D2 dopamine receptor (human) potentiation | potentiation, % at 10 µM | HEK293 T-REx D2, calcium flux, EC20 dopamine potentiation | 340,000 compounds, 0.34% hits;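 active = potentiation over 3 SD above the plate norm, cut at about 30% in these data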; also: 0% is about no effect
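Tetracycline-induced Hek293 Trex D2 cells, force-coupled to calcium, loaded with no-wash calcium dye. Compound added with 180 s kinetic read for agonism, then EC20 dopamine and a further 180 s read for potentiation.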
D2 antag: antagonists of human D2 dopamine receptor | P14416 | HEK293 TREx D2 cells, calcium flux, dopamine EC80 | inhibition, % at 10 µM | 340,000 compounds, 2% hits | AID 485344; in the data active = inhibition above about 30%; inactive = below that, where a call was filed; also: 0% is about no effect
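Tetracycline-induced HEK293 T-REx cells expressing D2 force-coupled to calcium signalling were dye-loaded, exposed to compound for 180 s, then challenged with an EC80 of dopamine; calcium flux was followed kinetically for a further 180 s.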
* = called active by the depositor; ? = inconclusive; . = no result shown. This is a sample that favours compounds with a hit; in the whole collection about 2.4% have one here.

SMILES | D2 ag-1 | D2 ag-2 | D2 PAM-1 | D2 PAM-2 | D2 antag
COc1ccc(-c2noc(N3CCC(C(=O)N(C)c4cc(Cl)ccc4OC)CC3)n2)cc1 | . | 0.5 | . | 2.1 | .
COc1ccc(OC)c(NC(=O)NCc2ccc(F)cc2)c1 | -0.1 | 0.8 | -18.2 | -16.1 | 38.9*
Clc1ccc(OCCCN2CCCC2)cc1Cl | 2.7 | -0.3 | -12.1 | -24.3 | 7.5
Cc1ccc(NC(=O)CN2C(=O)COc3ccc(S(=O)(=O)N4CCCCCC4)cc32)c(C)c1 | . | 0.4 | . | -5.2 | .
Cc1cccc2sc(NC(=O)C3CCN(S(=O)(=O)c4cc([N+](=O)[O-])ccc4Cl)CC3)nc12 | ? | . | 64.2* | -0.5 | .
Cc1cccc(NC(=S)N2CCCCC2)c1 | -4.6 | 0.7 | -2.5 | 18.9 | -1.9
CC(OC(=O)c1ccc(NC(=O)CC#N)cc1)C(=O)NCCC1=CCCCC1 (stereo unspecified) | -0.5 | 0.1 | 4.2 | -2.8 | 38.3*
COc1ccc(OCCCC(=O)NCC(C)C)cc1 | -2.9 | 0.5 | -8.2 | -0.7 | 30.6*
CCOC(=O)c1oc2ccc(S(=O)(=O)n3nc(-c4ccc(C)cc4)cc3N)cc2c1C | -30.2 | 0.3 | -0.1 | 1.6 | 34.6*
O=C(COc1ccc([N+](=O)[O-])cc1)N1CCC(c2nc3ccccc3s2)CC1 | . | 0.0 | . | -4.9 | .
Cc1ccc(NC(=O)CC2SC(=O)NC2=O)cc1 (stereo unspecified) | -8.8 | -0.3 | -18.0 | 7.3 | -7.5
CC1(C)C(c2ccccc2)=[N+]([O-])C2(CCCCC2=O)N1O (stereo unspecified) | 6.1 | -0.5 | 21.4 | 4.4 | 33.4*
O=C1c2ccccc2C(=O)N1CC1c2ccccc2CCN1S(=O)(=O)c1cnc[nH]1 (stereo unspecified) | 0.7 | 0.8 | 21.4 | -3.7 | 46.4*
COc1ccc(C(=O)N(Cc2sccc2C)C2CCS(=O)(=O)C2)cc1Cl (stereo unspecified) | . | 9.3 | . | 8.5 | .
COc1ccc(OC)c(CNc2nc3ccccc3n2CCN2CCCCC2)c1 | -4.8 | -0.3 | -19.3 | -20.7 | 33.5*
N#Cc1ccccc1COC(=O)CCN=C1NS(=O)(=O)c2ccccc21 | -3.5 | . | -5.2 | . | .
CCOc1ccccc1NC(=O)Cn1c(=O)n(-c2ccc(Cl)cc2)c(=O)c2oc3ccccc3c21 | . | . | . | -7.4 | .
O=C(NCCCN1CCCC1=O)Nc1ccc([N+](=O)[O-])cc1 | -19.5 | -0.1 | -5.3 | 7.7 | 34.8*
COc1ccc(C2C(C(N)=O)=C(C)Nc3nc(SCc4ccccc4Cl)nn32)cc1OC (stereo unspecified) | . | -0.4 | . | 4.6 | .
CCOc1ccc(-n2c(SCC(=O)N3CCc4ccccc43)nc3c([nH]c4ccccc43)c2=O)cc1 | . | . | . | -9.9 | .
Fc1ccccc1N1CCN(CCCc2ccccc2)CC1 | -2.8 | 7.9 | -9.4 | -19.4 | 74.0*
CCOc1ccc2nc(NC(=O)COC)sc2c1 | -0.7 | 0.2 | -1.0 | 33.9* | 1.0
Cc1ccc(OCC(=O)OCc2cc(=O)n3nc(C4CCCCC4)sc3n2)cc1C | . | 0.7 | . | 13.4 | .
COc1cccc2cc(C(=O)NCc3ccccn3)c(=O)oc12 | -2.3 | 0.4 | 8.1 | -4.3 | 43.7*
CCN(CC)CCOC(=O)c1ccc(Cl)cc1 | -4.8 | -0.1 | -45.5 | 5.5 | -5.2
SMILES | D2 ag-1 | D2 ag-2 | D2 PAM-1 | D2 PAM-2 | D2 antag
COc1cc(NC(=O)CSc2ncc(S(=O)(=O)c3ccc(Br)cc3)c(=O)[nH]2)cc(OC)c1 | . | 1.0 | . | 3.7 | .
COc1ccc(C(=O)NCCC2=CCCCC2)cc1OC | -2.0 | -0.4 | -17.6 | -21.2 | 34.5*
Cc1ccccc1-c1nc2scc(CCNS(=O)(=O)c3ccccc3)n2n1 | . | . | . | -1.1 | .
CN1C2CCC1CC(OC(c1ccccc1)c1ccccc1)C2 (stereo unspecified) | -2.5 | -0.3 | -23.7 | -23.7 | 36.2*
CCOc1ccc(-c2nnc3n2N=C(c2ccc(OC)cc2)CS3)cc1 | 1.4 | 0.7 | -2.1 | 9.0 | 19.1
CCOC(=O)c1c(C)[nH]c(C)c1S(=O)(=O)NCC1CCN(Cc2cccc(Cl)c2)CC1 | -3.3 | -0.7 | -21.8 | -32.0 | 78.0*
CCCCSc1nnc(-c2c[nH]c3ccccc23)n1C | 11.0 | 0.2 | -4.9 | -2.1 | 7.7
CCc1ccc(NC(=O)C/C(C)=N/NC(=O)COc2ccccc2C)cc1 | -4.7 | 0.0 | -9.0 | -8.1 | 39.6*
O=C1CC(c2ccc(OCCCCCOc3ccc(C4CC(=O)NC4=O)cc3)cc2)C(=O)N1 (stereo unspecified) | 8.9 | -0.1 | 7.6 | 4.8 | 36.6*
O=C(NCc1ccc2c(c1)OCO2)C1CCC(CNS(=O)(=O)c2cccc3nsnc23)CC1 (stereo unspecified) | -5.5 | -0.8 | 0.6 | -1.0 | 35.0*
C1CCC(NC2=NCCO2)CC1 | -1.2 | . | -8.9 | . | .
CCN(CC)CCNCC(O)(c1ccc(Cl)cc1)c1ccc(Cl)cc1 | -1.4 | . | -15.9 | -24.9 | .
O=C(CCCN1CCC(C(O)c2ccc(F)cc2)CC1)c1ccc(F)cc1 (stereo unspecified) | -5.0 | . | -15.8 | . | .
CN(C)C(CNC(=O)c1cccc(C(F)(F)F)c1)c1ccco1 (stereo unspecified) | -5.3 | 0.3 | -5.9 | -33.3 | 31.3*
Cc1ccc(CNC(=O)Cn2cc(S(=O)(=O)Cc3cccc(Cl)c3)c3ccccc32)cc1 | . | -0.3 | . | 1.5 | .
CCN(CC)CCOC(=O)c1ccc(NC(=O)CCCN2C(=O)/C(=C\c3cccs3)SC2=S)cc1 | -3.8 | 1.0 | -55.9 | -27.0 | 67.7*
CCN(CC)CCOc1cccc(C(C)C)c1 | 3.0 | 2.1 | -30.9 | . | 72.8*
CN1CCC(=C2c3ccccc3CCc3sccc32)CC1 | -7.5 | 1.2 | -35.7 | -26.1 | 86.2*
O=C(Cn1c(=O)n2nc(-c3cccc(F)c3)nc2c2ccccc21)N1CCN(c2ccccc2F)CC1 | . | -4.2 | . | 8.2 | .
Cc1oc(-c2ccc(C(=O)NCc3cccc(F)c3)cc2)nc1COc1ccccc1 | . | 2.6 | . | 1.3 | .
Cc1c(Cl)cn2c(=O)cc(CN3CCN(c4ccc(F)cc4)CC3)nc2c1Cl | . | 31.6* | . | -17.7 | -23.6
Cc1ccc(C)c(CN2C(=O)c3ccccc3S(=O)c3ccc(C(=O)N4CCN(c5cccc(Cl)c5)CC4)cc32)c1 (stereo unspecified) | . | 0.4 | . | -9.2 | .
CC(C)Oc1ccc(CNC(=O)c2ccc(CS(=O)Cc3ccccc3Cl)o2)cc1 (stereo unspecified) | . | . | . | -3.6 | .
COc1ccc(S(=O)(=O)N2CCCCC2)cc1NC(=O)Cc1cccs1 | -1.1 | -0.3 | 10.1 | -11.1 | 37.9*
Cc1ccc(/C=N/NC(=O)CNC(=O)c2cccc([N+](=O)[O-])c2C)o1 | -5.7 | 0.6 | -5.1 | 37.9* | 2.5
CCC(C)COC(c1ccccc1)(c1ccccc1)C(Oc1nc(C)cc(C)n1)C(=O)O (stereo unspecified) | 8.8 | 0.9 | 1.3 | -6.7 | -4.3
N/C(=N\OC(=O)c1ccco1)c1ccc(Br)cc1 | 9.7 | 2.5 | 52.0* | -6.6 | -8.0
